# According to PubChem BioAssay (NCATS):
# Records with an inconclusive call do not appear. Activity calls are given as the source filed them. The call rests on the fitted dose curve; in most records, active means well fitted inhibition curve with a large enough effect; inconclusive means small, poorly fitted or top-dose-only effect; inactive means flat fitted curve, though single readings scatter.
# Biological target: Calcium and integrin-binding protein 1 (Homo sapiens) (UniProt Q99828)
# Test: Primary qHTS for Identification of Calcium Integrin Binding Protein 1 (CIB1) Competitor (AID 1508620);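 further: GST tagged CIB1 binding a fluorescein labelled alphaIIb integrin peptide tracer; top concentration of the series differs between compounds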
# Settings: CIB1-GST / FITC-alphaIIb peptide fluorescence polarization; series mostly up to 114 µM; activity change, negative = inhibition: at the top concentration
# Method in brief: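 CIB1-GST (1 uM final) and compound incubated 15 min at room temperature before adding FITC-alphaIIb peptide tracer (100 nM final). Competition for binding read by fluorescence polarization (ex 480, em 540) after another 15 min at room temperature.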
# On the % scale 0 is the no-effect control and ±100 the full control effect.
# Sequence of Calcium and integrin-binding protein 1 (Homo sapiens) (Q99828 whole entry, looked up): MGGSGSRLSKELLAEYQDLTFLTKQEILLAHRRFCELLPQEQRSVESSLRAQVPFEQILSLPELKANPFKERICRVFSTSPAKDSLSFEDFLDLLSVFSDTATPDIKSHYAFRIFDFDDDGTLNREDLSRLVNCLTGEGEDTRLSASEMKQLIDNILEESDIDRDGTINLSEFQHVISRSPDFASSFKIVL
SMILES,"activity change, negative = inhibition",Potency
O=[N+]([O-])c1ccccc1S(=O)(=O)Nc1cccc2cccnc12,-5.17% (inactive),–
CC(=O)N1CCc2cc(S(=O)(=O)N3CCN(S(=O)(=O)c4c(F)cccc4F)CC3)ccc21,1.97% (inactive),–
O=C1CCCC2=C1C(c1cnccc1C(F)(F)F)N=C(Nc1nc3ccccc3o1)N2 (stereo not given),-3.02% (inactive),–
CCCN(C)c1ncnc2ccc(-c3ccc4c(c3)OCO4)cc12,-0.106% (inactive),–
COc1ccc(NC(=O)C(OC(=O)CNC(=O)c2ccccc2)c2ccccc2)cc1F (stereo not given),2.77% (inactive),–
NC(=O)C1CCN(c2nccc(-c3ccc4c(c3)OCCO4)n2)CC1,-23% (inactive),–
COc1ccc(OC)c(NC(=O)C(OC(=O)CNC(=O)c2ccccc2)c2ccccc2)c1 (stereo not given),2.26% (inactive),–
COc1cc(Nc2nc(-c3ccncc3)nc3ccccc23)ccc1F,–,inactive
Cn1c2cc(B(O)O)sc2c2cnn(Cc3ccccc3F)c(=O)c21,-11.5% (inactive),–
COc1cccc(C2c3c(ncn(-c4cccnc4)c3=N)Oc3ccc4ccccc4c32)c1 (stereo not given),2.7% (inactive),–
O=C(O)c1ccc(O)c2ncc(NC3CCNCC3)cc12,-4.19% (inactive),–
Cc1ccc(C[C@H](C(=O)O)N2C(=O)c3ccc(C(=O)O)cc3C2=O)cc1,2.82% (inactive),–
O=C(Nc1ccc(F)nc1)Nc1nnc(-c2ccncc2)s1,-0.195% (inactive),–
Cc1cc2c(s1)c1c(C)nn(Cc3ccc(F)cc3)c(=O)c1n2C,3.78% (inactive),–
Cc1cc(-c2nnc3n2CCC3)c(C)n1-c1ccccc1,5.46% (inactive),–
Cc1cc(C)nc(NC(=S)N2CCN(c3cccc(S(C)=O)c3)CC2)c1 (stereo not given),-26.6% (inactive),–
CCNc1ncnc2ccc(-c3ccc4c(c3)OCO4)cc12,-4.66% (inactive),–
CCOc1ccc(COc2ccc(-c3nc4ccccc4[nH]3)cc2)cc1,-5.15% (inactive),–
CN(C)c1cccc(-c2ncc(F)c(N3CCC(C(N)=O)CC3)n2)c1,3.13% (inactive),–
COc1ccccc1-c1csc(N2CCC(C(N)=O)CC2)n1,4.41% (inactive),–

SMILES,"activity change, negative = inhibition",Potency
N#Cc1cccc(NS(=O)(=O)c2ccc3c(c2)CCC(=O)N3)c1,2.15% (inactive),–
Cc1ccc(NS(=O)(=O)c2cc3c(cc2Cl)NC(=O)CO3)cc1C,6.91% (inactive),–
COCCCc1cc(F)c(S(=O)(=O)N2CCN(S(=O)(=O)c3ccc4c(c3)OCCO4)CC2)cc1F,1.13% (inactive),–
Nc1ccc(C(=O)Nc2ccc(-c3nc4ccccc4[nH]3)cc2)cc1Cl,0.18% (inactive),–
CCOc1ccc(CCNC(=O)c2cc3sccc3n2Cc2ccncc2)cc1OCC,-1.57% (inactive),–
O=C(Nc1ccc(F)c(F)c1)Nc1nnc(-c2ccncc2)s1,3.77% (inactive),–
CCCCN(C)C(=O)Cn1nc(-c2ccccc2C)ccc1=O,7.38% (inactive),–
CC1=C(C(=O)Nc2nc3ccccc3s2)C(c2nn(C)cc2Cl)N=C(Nc2nc3ccccc3o2)N1 (stereo not given),-1.41% (inactive),–
Cc1nnc(-c2cnn(C)c2N)n1CCCc1ccncc1,2.64% (inactive),–
Cc1ccc(OCCn2c(CCNC(=O)c3cccc(Cl)c3)nc3ccccc32)cc1,1.18% (inactive),–
CC(=O)Nc1sc2c(c1-c1cccc3[nH]ncc13)CCNC2,-1.12% (inactive),–
FC(F)(F)c1ccccc1-c1nc(NCc2ccc(-c3cccc4ccccc34)cc2)c2ccccc2n1,7.88% (inactive),–
CN1CCN(C(=O)c2cccc(-c3ccc(CNc4ccc(N5CCN(C(=O)OC(C)(C)C)CC5)cc4)o3)c2)CC1,-2.72% (inactive),–
Fc1cc(F)cc(Nc2nc(NC3CCCC3)nc(C3CO3)n2)c1 (stereo not given),-3.61% (inactive),–
O=C(CSc1nnc(-c2cccc(S(=O)(=O)N3CCCC3)c2)n1-c1ccccc1)Nc1ccccc1,13.1% (inactive),–
O=C1NS(=O)(=O)C(c2ccccc2)C1c1ccccc1 (stereo not given),-3.72% (inactive),–
Cc1ccc(OCCn2c(CCN(C)C(=O)C3CCCCC3)nc3ccccc32)cc1,-9.81% (inactive),–
Cc1ccnc(NC(=S)N2CCN(c3ccccc3C(F)(F)F)CC2)c1,–,inactive
CC(C)(C)OC(=O)N1CCN(c2ccc(NCc3cnc(-c4ccc(C#N)cc4)s3)cc2)CC1,5.77% (inactive),–
Cc1cc(C)nc(NC(=S)N2CCN(c3ccc(Cl)c(Cl)c3Cl)CC2)c1,-8.99% (inactive),–
